Source: PubChem
The list is not random: actives were taken first. Their share in the collection is about 12%.
ROMK primary: human ROMK K+ channel modulation, primary screen; P48048; B-score at 10 µM; Tet-inducible ROMK, thallium flux fluorescence; actives lie on both sides; 130,000 compounds, 2% hits;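 active = signal ratio slope over the read window, or its plate-corrected B-score, at least 3 SD from the plate mean, either direction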;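 also: B-score of the F/F0 ratio slope over 7 to 12 s after thallium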
Ins promoter up: MIN6 insulin promoter up-regulation | MIN6 insulin promoter-GFP reporter, high-content imaging; hits give high values | z-score at 5 µM | 190,000 compounds, 0.3% hits | AID 1625;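 active = z-score above 3 at 5 µM with at least 500 cells counted in the well; inconclusive = wells under 500 cells, flagged as cytotoxic or low count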
KCC2 mod: modulators of human KCC2 chloride dependent transport. KCC2 cells, thallium flux FluoZin-2 fluorescence. B-score of Tl+ flux slope (higher = more flux/activation; lower = inhibition) at 10 µM. 190,000 compounds, 2.2% hits;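 active = thallium flux slope and its plate-corrected score both differing from the plate sample mean at a set confidence after two filtering rounds, in either direction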;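 also: slope of fluorescence scaled to starting intensity during 10 to 20 s after thallium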
Insulin prom inh: TRM-6 insulin promoter activity inhibition | TRM-6 cells (human fetal islet line), insulin promoter-eGFP reporter, imaging; reporter expression induced with tamoxifen | inhibition, % at 2 µM | 130,000 compounds, 0.9% hits;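 active = inhibition above the mean plus 3 SD, with well images judged a real hit on visual review, cut at about 60% in these data, passing the limit was not always enough; inconclusive = inhibition over the cutoff but images rejected on review; inactive = inhibition not above the cutoff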
Lmaj promast: inhibitors of Leishmania major promastigote growth. Leishmania major promastigotes, resazurin fluorescence viability. AID 1063. inhibition, % at 10 µM. 200,000 compounds, 9% hits; in the data active = inhibition above about 50%;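 also: promastigotes grown with compound for 44 hours at 28 °C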
WT yeast gro inh: growth inhibition of WT yeast, mitochondrial fusion screen; 190,000 compounds, 2.1% hits; mitochondrial fusion phenotypic screen, WT strain; inhibition, % at 10 µM; in the data active = inhibition above about 58%; tested in S. cerevisiae
ROMK retest: confirmation of human ROMK potassium channel modulators; shares compounds with ROMK primary; ROMK thallium flux, fluorescence ratio; hits give low values; normalized thallium flux (F/F0 slope) at 10 µM; 3,000 compounds, 54% hits;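 active = Flux at 10 µM at least 3 SD below or above vehicle control mean in one or both replicates; inconclusive = no clear call, values can overlap the other calls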
* = called active by the depositor; ? = inconclusive; · = no result given.

SMILES	ROMK primary	Ins promoter up	KCC2 mod	Insulin prom inh	Lmaj promast	WT yeast gro inh	ROMK retest
COc1ccc(NC(=S)Nc2ccccc2)c(OC)c1	0.33	-0.48	0.53	-7	12	-7	·
CC1(C)CC(=O)C2=C(C1)OC1OC(=O)CC21C (stereo not given)	1.4*	0.09	-0.49	·	-8	-13	0.091
CCOc1ccccc1CN1CCN(Cc2[nH]c3ccccc3c2C)CC1CCO (stereo not given)	·	0.19	-0.11	·	31	-1	·
Cc1ccccc1OCc1n(CC(=O)OC2CC(C)CCC2C(C)C)c2ccccc2[n+]1C (stereo not given)	·	-5.1	-0.96	-29	101*	62*	0.042*
O=C(NC1CCCCCCC1)C1c2ccccc2C(=O)N1Cc1ccco1 (stereo not given)	·	0.07	0.13	3	10	-2	?
Cc1ccc(-n2c(O)c(/C=N/NC(=O)C3COc4ccccc4O3)c3ccccc3c2=O)cc1 (stereo not given)	-2.7*	3.1*	-1.4	35	13	7	0.052*
S=C(NCc1ccccc1)N1CCn2cccc2C1c1ccncc1 (stereo not given)	-1.5	0.02	0.22	·	18	-7	·
Cc1ccc2[nH]c(C(=O)O)c(NC(=O)CN3CCN(c4cccc(C)c4C)CC3)c2c1	·	-0.76	·	14	-1	-2	·
CCCn1c(-c2ccc(OC)cc2)nc2nc3ccccc3nc21	·	0.64	-1	17	5	-7	·
CCn1c(=O)[nH]c(=O)c2c(N)c(C(=O)c3ccccc3OC)sc21	3.7*	-1.5	0.73	44	27	-11	0.095
Cc1nc2ccccn2c1C(=O)N/N=C/c1cc(C)n(-c2ccc(Br)cc2)c1C	-3.6	·	-0.08	38	12	20	·
COc1ccc(C(=O)c2no[n+]([O-])c2C(=O)c2ccc(OC)cc2)cc1	·	-0.05	-0.39	18	-6	15	?
CCCN1C(=O)/C(=C\C=C2\N(CC)c3ccccc3C2(C)C)SC1=S	-7.5*	·	0.52	·	9	5	0.053*
COC(=O)c1cccc(NC(=S)N2CCOCC2)c1	·	·	0.008	·	-6	-7	·
COc1ccc(S(=O)(=O)N2CCCC(C(=O)N3CCCCCC3)C2)cc1 (stereo not given)	·	0.58	·	-42	17	4	·
COc1ccccc1CN1C[C@@H]2C[C@@H](C3=Cc4cc(Cl)ccc4OC3)N3CCC[C@@]23C1=O	-3.2*	0.14	-1	·	32	55	0.065*
CC(=O)N1CCN(C2=NC(=O)/C(=C\c3cccs3)S2)CC1	-6.7*	-0.07	1.1	·	-4	2	0.083
N#Cc1cccc(N=c2ssnc2Cl)c1	-3.9*	1.3	1.5	-7	-2	43	0.065*
Cc1ccc2nc(NCCO)nc(-c3ccccc3)c2c1	·	-1.2	0.83	-44	11	24	0.075
Cc1ccc(CNC(=O)CSc2nc(C)cc(C)c2C#N)cc1	0.025	0.27	-0.36	·	3	10	·
COC(=O)C(C)NC(=O)C(C)NC(=O)OCc1ccccc1 (stereo not given)	0.28	-0.03	·	29	1	-31	·
CCN1/C(=C2\SC(=S)N(Cc3ccccc3)C2=O)Sc2ccccc21	·	-0.1	-0.45	·	-5	1	·
O=C(c1ccccc1)N1CCN(CC#Cc2ccccc2)CC1	·	0.19	·	-46	-6	14	·
CCOc1ccccc1NC(=O)CSc1ccccc1	·	0.43	0.32	·	2	-5	·
CC12CC3(C)CC(C)(C1)CC(C(=O)NC(=S)NC(C)(C)C)(C2)C3	2.5*	0.11	-0.74	33	19	70*	?
SMILES	ROMK primary	Ins promoter up	KCC2 mod	Insulin prom inh	Lmaj promast	WT yeast gro inh	ROMK retest
C=CCc1ccc(OCCOCCN(C)C)c(OC)c1	-0.094	0.31	·	17	38	6	·
O=C(N/N=C/c1cn(-c2ccccc2)nc1-c1cc2ccccc2o1)c1cccnc1	·	-0.55	-1.3	37	97*	44	0.075
COCCNC(=O)Nc1ccc2nc(-c3cccs3)c(-c3cccs3)nc2c1	0.13	·	-0.79	0	27	·	·
CC(C)CCNC(=O)C(c1ccc(O)cc1)N(Cc1cccs1)C(=O)C1COc2ccccc2O1 (stereo not given)	-2.8*	-0.14	-0.99	-44	100*	18	0.061*
Cc1cccc(NC(=O)CSc2nc(N)cc(N)n2)c1	·	-0.07	0.073	4	1	11	·
Cc1nc2ccccc2n1CC(O)COc1ccccc1Cl (stereo not given)	-1.6	-1.6	0.39	?	7	7	0.057*
COc1ccc(CCn2c(NN)nc3c2c(=O)[nH]c(=O)n3C)cc1	4.8*	-0.51	0.2	·	·	·	?
O=C(CSc1ncnc2nc[nH]c12)c1ccc(Cl)cc1	·	·	·	·	·	9	·
COC(=O)[C@@]1(Cc2ccc(OC)cc2)[C@H]2c3cc(C(=O)N(C)C)n(CCc4ccc(OC)c(Br)c4)c3C[C@H]2CN1C(=O)c1ccccc1	-3.8*	-0.15	0.18	5	62*	25	0.065*
CC1=Nc2ccccc2N=C(NC(=O)CSC(=S)N2CCCCC2)C1c1ccccc1 (stereo not given)	-0.73	0.54	-2	·	·	·	·
NC(=O)C1CCN(CC(=O)c2c[nH]c3ccc(F)cc23)CC1	·	-0.38	1	16	-2	-27	·
CCOc1ccc(S(=O)(=O)N(C)CCO)cc1-c1nc2c(C(C)(C)C)nn(C)c2c(=O)[nH]1	-4.3*	-2.3	·	24	31	19	0.048*
C/C(=N\NC(=S)Nc1ccc(C(C)C)cc1)c1ccc2c(c1)OCO2	0.91	-0.44	0.068	·	-13	20	·
Nc1ncnc2c1ncn2CCNCCc1ccccc1	·	-0.49	·	-3	-2	7	0.082
Cc1noc(NS(=O)(=O)c2ccc(N/C=C\C(=O)c3ccc(Br)cc3)cc2)c1C	6*	0.6	-1.1	7	-10	3	0.099*
CC1(c2ccccc2)NC(=O)N(NC(=O)CSc2n[nH]c(N)n2)C1=O (stereo not given)	·	-0.14	0.087	·	·	·	·
Cn1c(-n2c(CCN3C(=O)c4ccccc4C3=O)nc3ccccc3c2=O)nc2ccccc21	·	0.3	·	·	·	7	·
CCOC(=O)CSC1=C(C#N)C(c2ccccc2OCC)C(C(=O)OCC)C(=O)N1 (stereo not given)	-0.58	0.08	·	·	2	-9	·
C=CCOc1ccc(C=Nc2cccc(Cl)c2)c(O)c1	-2.9*	0.55	-0.096	15	-9	-17	0.081
Cc1onc(-c2c(F)cccc2Cl)c1C(=O)N1CCN(c2ncc(Br)cn2)CC1	·	1.2	-2.5	·	·	·	·
C[C@H](NC(=O)c1[nH]cnc1C(=O)Nc1ccc(Cl)cc1)C(=O)OC(C)(C)C	·	-0.36	-0.54	·	·	·	·
CCN(CC)S(=O)(=O)c1ccc(OC)c(NC(=O)CSc2cc(C)ccc2C)c1	-3.2*	0.21	-1	-11	73*	29	0.057*
Cc1ccc(NCc2nnc(SCC(=O)NCc3ccco3)n2CC2CCCO2)cc1Cl (stereo not given)	-2.8*	·	-0.87	-24	-5	12	0.067*
